Data taken from the supplement of paper PMC6555819.

Legend:
Test in all cases: PBM binding z-score (relative to random genomic background probes); higher = stronger binding; sequences stand for … in GC…GCGATTGACAGCGTAGAATGAAGG
[1] = test system: PPARg:RXRa DBDmut IVT, anti-RXR (DBD mutation: RXRa K156A/R161A, NR concentration 270 nM, RXRa partner concentration 90 nM)
Outline: (§1)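 Scanned fluorescence from custom Agilent 4×180K protein-binding microarrays was regression-normalized. Binding z-scores use random background probes as reference. Ligand-free nuclear receptor dimers were incubated on the arrays for 1 h and detected with antibodies against each partner (one per run).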

[2] = test system: PPARg:RXRa IVT, anti-PPARg (NR concentration 270 nM, RXRa partner concentration 90 nM)
Outline: as §1

[3] = test system: PPARg DBDmut:RXRa IVT, anti-PPARg (DBD mutation: PPARg1 K132A/R137A, NR concentration 270 nM, RXRa partner concentration 90 nM)
Outline: as §1

[4] = test system: PPARg DBDmut IVT, anti-PPARg (DBD mutation: PPARg1 K132A/R137A, NR concentration 270 nM)
Outline: as §1

[5] = test system: PPARg homodimer (NR concentration 180 nM)
Outline: as §1

[6] = test system: PXR:RXRa (NR concentration 270 nM, RXRa partner concentration 90 nM)
Outline: as §1

[7] = test system: PXR homodimer (NR concentration 270 nM)
Outline: as §1

[8] = test system: RARa:RXR (NR concentration 270 nM, RXRa partner concentration 90 nM)
Outline: as §1

[9] = test system: RARa homodimer (NR concentration 270 nM)
Outline: as §1

| Sequence | PBM binding z-score [1] | PBM binding z-score [2] | PBM binding z-score [3] | PBM binding z-score [4] | PBM binding z-score [5] | PBM binding z-score [6] | PBM binding z-score [7] | PBM binding z-score [8] | PBM binding z-score [9] |
| --- | --- | --- | --- | --- | --- | --- | --- | --- | --- |
| ATATGTAGCTTAAGGGTCATTCAGGTTGGTTCGC | 0.343 | 2.21 | 1.55 | 0.663 | 2.61 | 4.83 | 1.67 | 4.2 | 0.894 |
| CGAACTAAGTCATTGACAGGACAGTGAATAGTAA | 0.976 | 0.473 | -0.569 | 0.367 | -0.739 | -0.093 | -0.313 | 0.0796 | 0.472 |
| CCGACGGGGGCAAGGTTACCATAACGCACAGCCA | 1.63 | 2.94 | 2.07 | 2.52 | 1.9 | 2.63 | 0.67 | 3.36 | 0.881 |
| GCTGCTAGGTCAGGATGGTCAGCTAACGGGTACG | 2.74 | 3.02 | -0.328 | -0.66 | 0.599 | 0.108 | -0.722 | 0.555 | -0.167 |
| CATACCGGGTCAGCTAGGCCAGAGTAGGGACGGC | 1.21 | 2.82 | 0.167 | 0.0787 | 0.359 | 1.05 | -0.232 | 1.76 | -0.125 |
| CCTACTGGGCCAAGGTCATTGCTCAGTCAAAGCA | 3.53 | 4.65 | 0.15 | -1.36 | 1.17 | 3.36 | 0.887 | 3.01 | -0.436 |
| CGAACTAGGTCAGAACAGGACATTGAAGGATGAT | 7.08 | 7.32 | 2.82 | 2.2 | 1.27 | 1.96 | 0.214 | 1.66 | 0.708 |
| AGTCATAGTTCACTAGGTAACGTAAGATTCAGCT | 1.88 | 3.43 | 1.06 | 0.768 | 1.27 | 1.17 | 0.241 | 1.21 | 0.337 |
| AGTCAAAGTTCACGAGGTAACGTAAGATTCAGCT | 1.37 | 4.03 | 1.17 | 0.67 | 2.91 | 5.13 | 2.45 | 4.95 | 1.29 |
| ATCGAATGGTCGAAGGTGAGTATACCCACCCGAA | -0.883 | 0.182 | 0.483 | 0.223 | 0.138 | -0.0379 | -0.408 | 0.334 | 0.141 |
| CGTCAAAGTTCAAGTTAACGTAACAGAAAGCAGC | 0.502 | 2.16 | 0.474 | 0.736 | 3.88 | 4.92 | 4.14 | 3.96 | 2.01 |
| TTACGAAGGTGAAAGGTCGTTGATGCACGCCTTG | 2.05 | 4.53 | 0.416 | 0.212 | 1.39 | 3.77 | 0.289 | 5.13 | 0.203 |
| AGTCCAAGTTCACTAGGTAACGTAAGATTCAGCT | 2.21 | 3.58 | 1.01 | 0.63 | 0.72 | 2.45 | 2.13 | 1.17 | 0.555 |
| GATACAGAGTCAGCTAGAGGCCAGAGTATGGAAA | -0.664 | -0.657 | -0.407 | -0.534 | -0.64 | -0.537 | -0.489 | -0.487 | -0.438 |
| ACAGACAGGTGAGTGAAGGTCACTCAGCTGGACG | 0.842 | 2.27 | 0.253 | 0.153 | 1.49 | 3.66 | 0.106 | 2.82 | 0.0123 |
| CTCGAAAGGTCAGTTGAGGTGAGTATACGGATAA | 2.81 | 3.53 | 0.544 | 1.62 | 5.81 | 5.79 | 0.639 | 5.08 | 3.41 |
| CGTCCAAGGTCAAAGGTCAGGGAAGAGATGACGG | 3.65 | 6.24 | 1.42 | 0.451 | 3.19 | 7 | 1.61 | 8.27 | 2.57 |
| CGTCGGAGGACAACAGGAGGTCAGAGCTGCCAGA | 0.202 | 0.616 | -1.5 | -1.4 | 2.42 | 2.5 | 0.93 | 2.58 | 0.114 |
| CGTCCAAGGTCAATGCAAGGTCAGTGAAAGCATT | 3.53 | 4.28 | 0.246 | 0.606 | 5.89 | 6.14 | 2.19 | 6.91 | 2.02 |
| ATCTCTAGGTAAAGTTCAGCGAAAGATCGATAGA | 2.11 | 2.5 | 1.45 | 1.53 | 1.49 | 2.29 | 1.48 | 2.06 | 0.708 |
| TAGCCTAGGTCAGATCGGGCGAGTATACGCTATA | 0.488 | 1.31 | -0.335 | -0.507 | 0.138 | 0.314 | -0.678 | 0.971 | -1.26 |
| CGAACTAGGACATCCAGGACAGTGAATACATTGA | 5.1 | 4.07 | 0.493 | 0.652 | 0.302 | -0.363 | 0.206 | 0.00684 | 0.136 |
| CATACAGGGTCCGCTAGGCCAGAGTAGGGACGGC | -1.42 | -0.128 | 0.386 | -0.456 | -0.436 | -0.819 | -0.353 | -0.535 | -0.0023 |
| TTACCAAGGTGAAAGGTCGTTGAAGCACGCCTTG | 2.63 | 5.39 | 0.668 | -0.186 | 1.84 | 4.44 | 0.41 | 6.52 | -0.363 |
| CCGACTGGGCCATTCAGAGGTCATTGATCATATG | 3.29 | 2.53 | -0.872 | -0.8 | 3.14 | 4.88 | 2.75 | 4.62 | -0.131 |
| CGAACTAGGTCAGAACAGGACAGTTAAGGATGAT | 7 | 7.32 | 3.55 | 1.83 | 1.49 | 1.15 | 0.458 | 1.41 | 0.874 |
